The list is not random: actives were taken first. Their share in the collection is about 4.3%.
MazF activator: MazEF (E. coli) toxin RNase activation; P0AE70; FAM/BHQ RNA-DNA oligo cleavage fluorescence, 5 h; activation, % at 20 µM; actives 0.32% (n = 350,000); AID 504720; in the data active = activation above about 50%
Target sequence (P0AE70 whole entry, looked up): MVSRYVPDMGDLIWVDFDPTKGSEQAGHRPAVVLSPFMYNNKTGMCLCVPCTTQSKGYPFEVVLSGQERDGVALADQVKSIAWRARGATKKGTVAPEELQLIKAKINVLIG
BoNT-F LC inh: inhibitors of Botulinum neurotoxin F light chain protease. Multiplex microsphere protease cleavage assay, flow cytometry. inhibition, % at 10 µM. actives 0.22% (n = 360,000). AID 588497; in the data active = inhibition above about 35%, passing the limit was not always enough; inconclusive = no clear call, values can overlap the other calls
BoNT A protease: blocks Botulinum neurotoxin A light chain protease. multiplex microsphere protease substrate cleavage, flow cytometry. inhibition, % at 10 µM. actives 0.17% (n = 360,000). AID 588499
Bead autofluor: counter-screen for toxin protease inhibitors: compound fluorescence; compound autofluorescence counterscreen, microsphere flow cytometry; hits give high values; fluorescence intensity (no concentration beside the values); actives 3.1% (n = 360,000); AID 624483; in the data active = fluorescence intensity above about 16000; inconclusive = no clear call, values can overlap the other calls
Anthrax LF inh2: inhibitors of Bacillus anthracis lethal factor protease; P15917; multiplex microsphere protease cleavage assay, LF; inhibition, % at 10 µM; actives 0.12% (n = 360,000)
PfHsp40 rescue: restores yeast growth despite PfHsp40 toxicity; S. cerevisiae expressing PfHsp40, growth rescue, ATP luminescence; growth rescue, % at 12.5 µM; actives 0.68% (n = 340,000); AID 504582; in the data active = growth rescue above about 28%, passing the limit was not always enough; inconclusive = no clear call, values can overlap the other calls;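 also: yeast W303a lacking pdr1 and pdr3 grown in galactose medium; growth measured after three days at 30 °C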
Hits are given with their value; - = inactive; ? = inconclusive; . = not tested or not shown; + = active, no number. Rule as the data show it, unless noted: active = inhibition above about 30%; inconclusive = no clear call, values can overlap the other calls; inactive = below that.

SMILES	MazF activator	BoNT-F LC inh	BoNT A protease	Bead autofluor	Anthrax LF inh2	PfHsp40 rescue
CSC(=NC#N)N1CCN(c2ccccc2)CC1	-	-	?	20884	-	-
COc1ccc2[nH]c3nc(SCC(=O)NNC(=O)c4ccc(OC)c(OC)c4)nnc3c2c1	-	-	-	21437	-	-
CC(C)N(Cc1nnc(-c2ccccc2Cl)o1)C(=O)COc1cccc(Cl)c1	-	-	-	-	-	.
Cc1oc(-c2ccc(Cl)cc2)nc1CN1CCCC(C(=O)NCc2ccccn2)C1 (stereo unspecified)	-	-	-	22724	-	-
CCCCn1c(SCC(=O)Nc2nnc(C)s2)nc2c1c(=O)n(C)c(=O)n2C	-	-	?	22970	-	-
CC[n+]1c(/C=C/C=C/N(C(C)=O)c2ccccc2)sc2ccccc21	154	?	?	-	?	-
O=C(CN1C(=O)NC2(CCCCCCC2)C1=O)N1CCN(C(=O)c2ccco2)CC1	-	-	-	-	-	-
Cc1c(C(=O)NC(C)c2ccncc2)oc2ccccc12 (stereo unspecified)	-	-	?	21661	-	-
Cc1[nH]n(-c2ccccc2)c(=O)c1N=Nc1nccs1	-	.	.	.	.	36
CC(C)NS(=O)(=O)c1ccc(CCC(=O)N2CCCCC2)cc1	-	-	-	-	-	-
CCCCN1C(=O)c2ccc(C(=O)NCc3ccco3)cc2C1=O	-	-	-	-	-	-
CCn1c(=S)sc2c(=O)n(CC(=O)Nc3cc(OC)ccc3OC)c(C)nc21	-	-	-	-	-	-
CC1CCN(C2CCN(C(=O)c3ccccc3F)CC2)CC1	-	.	.	.	.	-
O=C(Nc1ccc(Cl)c(C(F)(F)F)c1)[C@@H]1CC=C[C@@H]2CCN(Cc3ccc(Cl)c(Cl)c3)C(=O)[C@@H]21	-	-	-	-	-	-
O=C(OCCN1C(=O)c2ccccc2C1=O)c1cc(S(=O)(=O)N2CCOCC2)ccc1F	-	-	-	-	-	-
CCc1c(C(=O)Nc2ccncc2)csc1C	-	-	-	23043	-	-
CCn1c(NN=O)nc2ccccc21	-	-	-	-	-	140
CON/C=C(\C=Nc1ccc(C(F)(F)F)cc1)c1ncc(C(F)(F)F)cc1Cl	-	-	-	-	-	-
COc1cccc(CN2CCC(n3nccc3NC(=O)CCCc3ccccc3)CC2)c1	-	-	-	?	-	-
CCOC(=O)Cn1nnnc1CN(Cc1cccs1)Cc1cc2cc(C)ccc2[nH]c1=O	-	-	-	16529	-	-
COc1ccc(CCNC(=O)c2nonc2N)cc1OC	-	-	-	20897	-	-
C=CCn1c(SCC(=O)N(CCOC)c2c(N)n(CC(C)C)c(=O)[nH]c2=O)nc2ccccc21	-	-	-	?	-	-
Cc1ccc(-c2csc(NC(=O)C3=COCCO3)n2)cc1	-	-	-	-	-	-
O=C(Nc1cccc(-c2cn3cccnc3n2)c1)c1ccc2c(c1)OCO2	-	-	?	19449	-	-
CC(C)=CCn1c2ccc(NC(=O)NCc3ccc(F)cc3)cc2c(=O)n1C	.	-	-	-	-	.
SMILES	MazF activator	BoNT-F LC inh	BoNT A protease	Bead autofluor	Anthrax LF inh2	PfHsp40 rescue
COc1ccc(Cl)cc1C(=O)NN=C1CCCC1	-	?	-	-	-	82
COc1ccc(NC(=O)COC(=O)CNC(=O)COc2ccccc2)cc1OC	-	-	-	-	-	-
CC(=O)Nc1ccc(S(=O)(=O)NCCSCc2c(Cl)cccc2Cl)cc1	-	-	-	21984	-	-
Cc1ccccc1N1CCN(CCN2C(=O)CC(=C3c4ccccc4-c4ccccc43)C2=O)CC1	-	-	-	16193	-	-
COc1ccc(CCC(=O)N2CCCC(Nc3ccc(C)c(C)c3)C2)cc1OC (stereo unspecified)	-	-	-	-	-	-
O=c1c2cc(Cl)ccc2nc(-c2ccc([N+](=O)[O-])cc2)n1O	-	-	-	-	-	179
O=C(Nc1cc2c3c(c1)CC(=O)N3CCC2)C1CCCCC1	-	-	-	-	-	-
COc1ccc(CNCC(O)(c2ccc(Cl)cc2)c2ccc(Cl)cc2)cc1OC	-	-	-	18261	-	-
Cc1cccc(CSc2nncc(=O)[nH]2)c1	-	-	-	-	-	-
COC(=O)[C@H](Cc1ccccc1)NC(=O)NCCC1=CCCCC1	-	-	?	24338	-	-
CCN(CC)c1ccc(NC(=O)c2ccco2)c(C)c1	-	-	-	-	-	-
COc1ccc(C)cc1NC(=O)CSCc1cc(=O)n2c(C)csc2n1	-	.	.	.	.	-
CCOC(=O)CCC(=O)Nc1ccccc1C(N)=O	-	-	?	22534	-	-
COc1ccc2c(c1)OC[C@H]1[C@H]2N2C(=O)c3cc(Cl)ccc3NC(=O)[C@@]2(C)[C@H]1c1ccccc1	-	-	-	-	-	?
COc1ccc(CCNC(=O)COC(=O)c2ccc([N+](=O)[O-])o2)cc1	-	-	-	-	-	122.6
CCN1C(=O)/C(=C2/SC(C)=C(C)N2CC)SC1=S	76	-	-	-	-	-
COc1ccc(S(=O)(=O)N2CCSCC2)cc1C(N)=O	-	-	-	-	-	-
Cn1c(=O)c2ncn(CC(=O)NCCOc3ccccc3)c2n(C)c1=O	-	-	-	-	-	-
CC1CCN(C(=O)COC(=O)c2ccc(Cl)nc2)CC1	-	-	-	-	-	-
Cc1cc(=O)oc2cc(OCC(=O)Nc3ccc(S(=O)(=O)N(C)C)cc3)ccc12	-	-	-	-	-	-
CCn1c(SC/C=C/c2ccccc2)nnc1-c1cnccn1	-	-	-	21032	-	-
COc1cc2c(cc1O)CCN(C(=O)CSc1nncn1C)[C@@H]2C	-	-	-	-	-	-
CCOC(=O)c1c(-c2ccccc2)csc1NC(=O)c1ccc(S(=O)(=O)N2CC(C)OC(C)C2)cc1 (stereo unspecified)	-	-	-	23061	-	-
O=C(Nc1ccc(Cl)cc1)c1ccc2nsnc2c1	-	-	-	-	-	-
O=C(N[C@@H](Cc1ccccc1)C(=O)CCl)OCc1ccccc1	-	-	-	-	-	320
SMILES	MazF activator	BoNT-F LC inh	BoNT A protease	Bead autofluor	Anthrax LF inh2	PfHsp40 rescue
CC(C)N(Cc1ccccc1)C(=O)CN1C(=O)c2ccccc2C1=O	-	-	-	-	-	-
CN(C)c1ncc(C(=O)O)cn1	-	-	-	16816	-	-
O=C(Nc1cccc(-c2nc3ccccc3[nH]2)c1)c1cccc(NC(=O)c2ccco2)c1	66	-	-	-	-	-
CCCn1c(NC(=O)c2cccc(S(=O)(=O)N3CCCC3)c2)nc2ccccc21	-	-	-	16663	-	-
CCN1C(=O)c2ccc(C(=O)NCc3ccc4c(c3)OCO4)cc2C1=O	-	-	-	16137	-	-
COc1ccc(C(CNC(=O)c2cccc(Br)c2)N2CCCC2)cc1 (stereo unspecified)	-	-	-	28340	-	-
CCOC(=O)c1sc2nc(CC(=O)OC)nc(NCc3ccc(F)cc3)c2c1C	-	-	-	16799	-	-
Cc1cc(N/N=C/c2cccc(Cl)c2)nc(-n2nc(C)cc2C)n1	-	.	.	.	.	-
Brc1ccc(CSc2nnc(Cc3c[nH]c4ccccc34)o2)cc1	-	-	-	-	-	37
N#Cc1c(OCC(=O)c2ccccc2)nc2c(c1-c1ccco1)CCc1ccccc1-2	-	-	-	18221	-	-
O=C(CNc1ccccc1)N/N=C/c1ccc([N+](=O)[O-])o1	-	-	-	24670	-	-

Bioassay records: PubChem BioAssay, several laboratories
